Our source for the Potency and activity, negative = inhibition values is PubChem BioAssay (NCATS).

Experiment [1] in a line: qHTS for Inhibitors of Plasmodium falciparum (DD2) proliferation (AID 504314).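 For activity, negative = inhibition: parasite DNA measured by SYBR Green fluorescence after red cell lysis; plate controls were DMSO vehicle for no effect and artemisinin wells for full effect.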 Note: potency is the fitted concentration of half-maximal effect. The method in brief:
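Infected RBCs, 0.3% parasitemia, 2.5% Hct; compound 72 h, 37C/5% CO2; lyse + SYBR Green I, RT overnight, dark; read ex485/em535; normalize to DMSO and artemisinin 0.29 uM.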
A general note: qHTS replaces the single test concentration by a dilution series.

Experiment [2] can be described thus: qHTS for Inhibitors of Plasmodium falciparum (GB4) proliferation (AID 504315). Note: nearly all actives have a fitted effect of over 50% in size. Note: potency is the fitted concentration of half-maximal effect. The method in brief: (§1)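 Erythrocytes infected with P. falciparum line (0.3% parasitemia, 2.5% hematocrit final) incubated with compounds 72 h at 37 °C, 5% CO2; SYBR Green lysis buffer added, fluorescence read next day. Normalized to 0.29 uM artemisinin and DMSO.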
Experiment [3] is described as follows: qHTS for Inhibitors of Plasmodium falciparum (7G8) proliferation (AID 504316). Note: nearly all actives have a fitted effect of over 65% in size. Note: potency is the fitted concentration of half-maximal effect. An outline of the steps:
as §1

Experiment [4] in a line: qHTS for Inhibitors of Plasmodium falciparum (HB3) proliferation (AID 504318). Note: nearly all actives have a fitted effect of over 60% in size. Note: potency is the fitted concentration of half-maximal effect. The method in brief: as §1
Experiment [5] addresses Atrial natriuretic peptide receptor 1 (Homo sapiens) (UniProt P16066). Briefly: Natriuretic polypeptide receptor (hNpr1) antagonism - Pilot CMLD screen (AID 1347052; calls by dose curve;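 note: HEK293 cells with hNpr1 stimulated by hNppA peptide at 0.1 nM; cGMP level read as GloSensor luciferase luminescence after agonist stimulation; series mostly up to about 9.2 µM; % is set by controls: 0 for no effect and ±100 for the full control effect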).
Experiment [6] can be described thus: qHTS for Inhibitors of Plasmodium falciparum (CP250) proliferation (AID 504320).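 Note: plate controls were DMSO vehicle for no effect and 0.29 µM artemisinin control for full effect.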 The method in brief: as §1

Molecules are shown by their SMILES. Inconclusive results are not listed. A number with no mark means an inactive call. Activity calls are given as the source filed them. Unless noted, calls come from the whole dose curve; as a rule, active = well fitted curve in the direction sought with a large enough effect; inconclusive = small, poorly fitted or top-dose-only effect, or another doubt; inactive = no such curve, though single readings can be large; an effect the other way counts as inactive or inconclusive.

Sequence of Atrial natriuretic peptide receptor 1 (Homo sapiens) (P16066 whole entry, looked up): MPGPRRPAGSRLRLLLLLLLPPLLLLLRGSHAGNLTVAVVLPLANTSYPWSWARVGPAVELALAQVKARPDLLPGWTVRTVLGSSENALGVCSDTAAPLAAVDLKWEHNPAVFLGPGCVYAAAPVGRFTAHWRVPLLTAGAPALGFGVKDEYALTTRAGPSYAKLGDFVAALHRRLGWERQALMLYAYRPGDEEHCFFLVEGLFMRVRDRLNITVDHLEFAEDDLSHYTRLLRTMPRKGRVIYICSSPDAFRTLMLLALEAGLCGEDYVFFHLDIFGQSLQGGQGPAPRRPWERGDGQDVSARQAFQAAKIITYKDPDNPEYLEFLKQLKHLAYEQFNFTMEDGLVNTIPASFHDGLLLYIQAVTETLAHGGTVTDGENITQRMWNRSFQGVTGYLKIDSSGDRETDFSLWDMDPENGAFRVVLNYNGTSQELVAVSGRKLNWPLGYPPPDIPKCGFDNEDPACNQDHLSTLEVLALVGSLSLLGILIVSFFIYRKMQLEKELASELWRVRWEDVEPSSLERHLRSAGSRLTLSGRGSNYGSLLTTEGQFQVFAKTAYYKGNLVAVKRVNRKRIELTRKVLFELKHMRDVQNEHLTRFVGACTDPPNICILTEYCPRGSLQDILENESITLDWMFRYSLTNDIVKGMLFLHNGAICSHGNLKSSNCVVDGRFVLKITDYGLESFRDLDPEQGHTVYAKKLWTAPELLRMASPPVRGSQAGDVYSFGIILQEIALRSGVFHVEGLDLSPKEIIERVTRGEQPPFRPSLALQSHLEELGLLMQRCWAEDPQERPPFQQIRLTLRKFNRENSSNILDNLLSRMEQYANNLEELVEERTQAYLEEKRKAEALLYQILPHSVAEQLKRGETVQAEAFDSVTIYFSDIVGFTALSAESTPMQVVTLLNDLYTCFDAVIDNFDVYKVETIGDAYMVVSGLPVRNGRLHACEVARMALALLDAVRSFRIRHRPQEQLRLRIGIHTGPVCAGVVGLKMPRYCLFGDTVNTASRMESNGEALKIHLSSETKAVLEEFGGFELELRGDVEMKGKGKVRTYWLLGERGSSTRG

In the case of `C[C@H]1C[C@@H](C)O[C@@]2(C1)C(=O)Nc1ccccc12`, the Potency result in experiment [1], in experiment [2], in experiment [3], in experiment [4] and in experiment [5] was “inactive” throughout.

Take `C[C@@H]1CC[C@H]2C(=O)N3[C@@H](CC[C@@H](C)[C@@H]3c3ccc(-c4ccco4)cc3)C(=O)N2[C@@H]1c1ccc(-c2ccco2)cc1`: the Potency result in experiment [1], in experiment [2], in experiment [3], in experiment [4] and in experiment [5] was “inactive” each time.

For the compound `C[C@H]1[C@H](N=[N+]=[N-])[C@H](O)CCO[C@@H]1c1ccccc1`, the Potency entry in experiment [1], in experiment [2], in experiment [3], in experiment [4] and in experiment [5] was “inactive” in each case.

`C=CC1=C2C=C(C3CC3)N(Cc3ccccc3)C=C2C(=O)C(C)(OC(=O)c2ccco2)C1=O` (stereo unspecified): the Potency result in experiment [1], in experiment [2], in experiment [3], in experiment [4] and in experiment [5] was “inactive” each time.

Turning to `COc1ccc(C=CC2=C[C@]3(C)C[C@]2(C)[C@H](c2ccc(OC)cc2)CC3=O)cc1`, the Potency was 1.5 µM (active) in experiment [1], 1.69 µM (active) in experiment [2], 1.51 µM (active) in experiment [3] and 1.51 µM (active) in experiment [4]. In experiment [5], the Potency result was “inactive”.

With `CCN1C(=NCCc2cccnc2)N[C@H](CCc2ccccc2)[C@H](C(=O)OC)[C@H]1C`, the Potency result in experiment [1], in experiment [2], in experiment [3], in experiment [4] and in experiment [5] was “inactive” throughout.

Turning to `CC(=O)OC[C@H]1O[C@H](C#Cc2ccccc2Cl)C=C[C@H]1OC(C)=O`, the Potency entry in experiment [1], in experiment [2], in experiment [3], in experiment [4] and in experiment [5] was “inactive” in each case.

As for `COC(=O)[C@H](C=C[C@H](C)Cc1cc(Br)cc(OCc2ccccc2)c1OC)OCc1ccccc1`, the Potency result in experiment [1], in experiment [2], in experiment [3], in experiment [4] and in experiment [5] was “inactive” in each case.

Regarding `CC1(OC(=O)CCc2ccccc2)C(=O)C=C2C=C(c3ccc(C#N)cc3)N(C(CO)CO)C=C2C1=O` (stereo unspecified), the activity, negative = inhibition in experiment [1] is -1.45% [at 1.12 µM]. In addition, the Potency entry in experiment [2], in experiment [3], in experiment [4] and in experiment [5] was “inactive” throughout.

On to `CCN1C(=O)NC(c2cccc(F)c2)C(C(=O)OC)=C1C` (stereo unspecified), for which the Potency entry in experiment [1], in experiment [2], in experiment [3], in experiment [4], in experiment [6] and in experiment [5] was “inactive” throughout.

For the compound `C=C(C)CO[C@H]1C=C[C@@H](c2ccccc2)O[C@H]1CO`, the Potency result in experiment [1], in experiment [2], in experiment [3], in experiment [4] and in experiment [5] was “inactive” throughout.

On to `CCN(CCNC(=O)[C@H]1C=C(OC)C(=O)C[C@@H]2c3ccccc3C[C@]12C)C(C)=O`, for which the Potency result in experiment [1], in experiment [2], in experiment [3], in experiment [4], in experiment [6] and in experiment [5] was “inactive” in each case.

On to `C=CCN1c2ccccc2[C@]23CCC(=O)N(CC(=O)OC)C2=NC(C(=O)OC)=C(C(=O)OC)[C@H]13`, for which the Potency entry in experiment [1], in experiment [2], in experiment [3], in experiment [4], in experiment [6] and in experiment [5] was “inactive” each time.

As for `COC(=O)C1C[C@@]23C(=NN=C(SC)C2N(C)c2ccc(OC)cc23)N1C(C)=O` (stereo partly specified), the Potency entry in experiment [1], in experiment [2], in experiment [3], in experiment [4] and in experiment [5] was “inactive” in each case.

Turning to `CCOC(=O)CCN1C(=O)[C@@H]2[C@H]3[C@H](O)[C@H](O)CC(=NO[C@@H]4O[C@H](COC(C)=O)[C@@H](OC(C)=O)[C@H](OC(C)=O)[C@@H]4OC(C)=O)[C@H]3CC[C@H]2C1=O`, the Potency result in experiment [1], in experiment [2], in experiment [3], in experiment [4], in experiment [6] and in experiment [5] was “inactive” each time.

`C=CC[C@@H]1C=C[C@@H](Oc2ccc(OC)cc2)[C@H](COC(=O)c2ccc(Br)cc2)O1`: the Potency entry in experiment [1], in experiment [2], in experiment [3], in experiment [4], in experiment [6] and in experiment [5] was “inactive” each time.

For `C=C(CCN1C=C(C(C)=O)C(c2ccccc2)NC1=O)c1ccc(OC)cc1` (stereo unspecified), the Potency entry in experiment [1], in experiment [2], in experiment [3], in experiment [4] and in experiment [5] was “inactive” each time.

`COC(=O)CCCC1=CC2=CC(=O)C(C)(OC(=O)c3cccs3)C(=O)C2=CN1CC(C)C` (stereo unspecified): the Potency result in experiment [1], in experiment [2], in experiment [3], in experiment [4], in experiment [6] and in experiment [5] was “inactive” each time.

On to `COc1cc2c(cc1OC)[C@@H]1O[C@](CCCCN3C(=O)c4ccccc4C3=O)(C2)OC2=C1C(=O)c1ccccc1C2=O`, for which the Potency in experiment [1] is 1.34 µM (active); in experiment [2], 1.51 µM (active); in experiment [3] it was 1.51 µM (active); in experiment [4], 1.51 µM (active). Besides, the Potency entry in experiment [6] and in experiment [5] was “inactive” throughout.

Turning to `COC(=O)N[C@@H](c1ccco1)[C@]1(C(C)=O)CCCC1=O`, the Potency entry in experiment [1], in experiment [2], in experiment [3], in experiment [4] and in experiment [5] was “inactive” in each case.

For `COC(=O)c1ccc(CN2C(=O)[C@]3(OCCC=C[C@@H]3C)c3c(Br)cccc32)cc1`, the Potency result in experiment [1], in experiment [2], in experiment [3], in experiment [4], in experiment [6] and in experiment [5] was “inactive” in each case.

With `CCN1C(=S)NC(c2ccccc2)C(C(=O)OC)=C1C` (stereo unspecified), the Potency result in experiment [1], in experiment [2], in experiment [3], in experiment [4] and in experiment [5] was “inactive” each time.

Regarding `CC1(OC(=O)c2cccs2)C(=O)C=C2C=C3CCCN3C=C2C1=O` (stereo unspecified), the activity, negative = inhibition in experiment [1] is -0.249% [at 1.12 µM]. For the same compound, the Potency result in experiment [2], in experiment [3], in experiment [4], in experiment [6] and in experiment [5] was “inactive” throughout.

`O=C1[C@H]2[C@@H]3[C@@H](O)[C@H](O)CC(=NOCc4ccccc4)[C@H]3CC[C@H]2C(=O)N1C[C@@H]1CCCO1`: the Potency result in experiment [1], in experiment [2], in experiment [3], in experiment [4], in experiment [6] and in experiment [5] was “inactive” throughout.

For the compound `COC(=O)N[C@@H](c1ccc(Br)cc1)C(C(=O)OC)C(=O)OC`, the Potency entry in experiment [1], in experiment [2], in experiment [3], in experiment [4] and in experiment [5] was “inactive” each time.

With `C[C@]12O[C@@H]1[C@@H](O)C(Br)=C(CO)[C@@H]2O`, the Potency result in experiment [1], in experiment [2], in experiment [3], in experiment [4], in experiment [6] and in experiment [5] was “inactive” throughout.
